The subject of test [1] is PA-1. Nature of the test: Primary qHTS to identify gynecologic anti-cancer compounds using libraries of approved drugs and bioactive compounds (AID 1345084). For activity change, negative = cytotoxicity: % is set by controls: 0 for no effect and ±100 for the full control effect. Note: nearly all actives have a fitted effect of over 55% in size. Note: potency is the fitted concentration of half-maximal effect. As to conditions: Gynecologic cancer cell panel viability, ATPlite luminescence, 48 h; series mostly up to 57.5 µM. In outline: (§1)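 Measured: luminescence after ATPlite addition (15 min, RT). Exposure: 48 h, 37 C, 5% CO2.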
A general note: Quantitative high-throughput screening tests each substance at several concentrations.

Test [2] relates to SKOV3. The description is as above. The note with it: Gynecologic cancer cell panel viability, ATPlite luminescence, 48 h; series mostly up to 57.5 µM. In outline:
as §1
On the technique in general: Cellular ATP, detected with luciferase, serves as a proxy for viable cell number.

Test [3] deals with Tov-21-G. Described as above. The note with it: Gynecologic cancer cell panel viability, ATPlite luminescence, 48 h; series mostly up to 57.5 µM. In outline:
as §1

For test [4], the system named is Tov112D. The test is described as above. The note with it: Gynecologic cancer cell panel viability, ATPlite luminescence, 48 h; series mostly up to 57.5 µM. The essentials: as §1
Test [5] in a line: Drug repurposing screens with cells derived from glioblastoma tumor samples (AID 1345199). For activity, negative = cell killing: % is set by controls: 0 for no effect and ±100 for the full control effect. Note: nearly all actives have a fitted effect of over 40% in size. Note: potency is the fitted concentration of half-maximal effect. As to conditions: GBM patient neurospheres viability, ATP luminescence, 48 h. The essentials:
(§2)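 Primary testing used CD133+ neurospheres from four GBM patients, seven concentrations, 48 h exposure and ATP-based viability; confirmation added three slower-growing patient lines.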

Test [6] has as its system astro. The test is described as above. As to conditions: viability, ATP luminescence, 48 h; series mostly up to 45.9 µM. The essentials: as §2
For test [7], the target named is Nuclear receptor subfamily 1 group I member 2 (Rattus norvegicus) (UniProt Q9R1A7). Nature of the test: qHTS assay for small molecule activators of the rat pregnane X receptor (rPXR) signaling pathway (AID 651751; call rule not given here; note: 0% is about no effect). As to conditions: rPXR reporter cells, luciferase (One-Glo), 24 h.
The mark [8] stands for this setting: at 45.9 µM (top of the series), tumour line B.

Unmarked numbers belong to inactive results. Records with an inconclusive call do not appear. Calls of active or inactive are those of the source. Unless noted, calls come from the whole dose curve; as a rule, active = well fitted curve in the direction sought with a large enough effect; inconclusive = small, poorly fitted or top-dose-only effect, or another doubt; inactive = no such curve, though single readings can be large; an effect the other way counts as inactive or inconclusive.

Chain of Nuclear receptor subfamily 1 group I member 2 (Rattus norvegicus) (Q9R1A7 whole entry, looked up): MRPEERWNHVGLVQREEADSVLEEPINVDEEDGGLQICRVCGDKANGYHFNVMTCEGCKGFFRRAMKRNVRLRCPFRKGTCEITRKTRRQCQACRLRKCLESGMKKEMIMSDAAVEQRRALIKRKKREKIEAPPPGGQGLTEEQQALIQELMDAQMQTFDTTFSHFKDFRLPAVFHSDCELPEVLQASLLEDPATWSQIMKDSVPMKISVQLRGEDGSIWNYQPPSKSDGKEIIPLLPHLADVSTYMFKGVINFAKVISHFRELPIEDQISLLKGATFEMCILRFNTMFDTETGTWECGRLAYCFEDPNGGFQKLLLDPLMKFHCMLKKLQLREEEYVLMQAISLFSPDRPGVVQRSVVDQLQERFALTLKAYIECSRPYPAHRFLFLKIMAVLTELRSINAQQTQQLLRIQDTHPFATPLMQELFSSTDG

In the case of `COc1c(C(C)C)cc2c(c1O)[C@@]1(C(=O)O)CCCC(C)(C)C1CC2` (stereo partly specified), the Potency entry in test [1], in test [2], in test [3] and in test [4] was “inactive” each time.

On to `C/C=C(\C)C(=O)OC1CC2C(CC=C3CC(OC4CC(OC)C(OC5CC(OC)C(OC6OC(C)C(OC7OC(CO)C(O)C(O)C7O)C(OC)C6O)C(C)O5)C(C)O4)CCC32C)C2(O)CCC(C(C)=O)C12C` (stereo unspecified), for which the activity change, negative = cytotoxicity is -3.75% [at 11.6 µM] in test [1], 18.2% [at 11.6 µM] in test [2], 3.39% [at 11.6 µM] in test [3] and 3.97% [at 11.6 µM] in test [4].

As to `CN1C(=O)c2ccccc2NC(=O)C1Cc1ccccc1` (stereo unspecified), the Potency entry in test [1], in test [2], in test [3] and in test [4] was “inactive” in each case.

Consider `Clc1ccc(N2C[C@H]3CC[C@@H](C2)N3)nn1`, for which the Potency result in test [1], in test [2], in test [3] and in test [4] was “inactive” each time.

On to `C[C@]12CC[C@@H](O)C[C@H]1CC[C@@H]1[C@@H]2CC[C@]2(C)C(=O)CC[C@@H]12`, for which the Potency entry in test [1], in test [2], in test [3] and in test [4] was “inactive” throughout.

As for `COC(=O)C1(C)CCC(=O)C2(C)c3c(O)cc(C(C)C)cc3C(O)C(OC(C)=O)C12` (stereo unspecified), the Potency entry in test [1], in test [2], in test [3] and in test [4] was “inactive” throughout.

For `CN1[C@H]2C[C@H](OC(=O)[C@H](CO)c3ccccc3)C[C@@H]1[C@@H](O)C2`, the Potency entry in test [1], in test [2], in test [3] and in test [4] was “inactive” each time.

Take `CCc1[nH]c2ccc(OC)cc2c1CCN(C)C`: the Potency result in test [1], in test [2], in test [3] and in test [4] was “inactive” throughout.

For the compound `Clc1ccc(OCC2=NCCN2)cc1Cl`, the Potency result in test [1], in test [2], in test [3] and in test [4] was “inactive” each time.

Consider `CCc1c(C(=O)C(N)=O)c2c(OCC(=O)OC)cccc2n1Cc1ccccc1`, for which the Potency result in test [1], in test [2], in test [3] and in test [4] was “inactive” in each case.

Turning to `C[C@H](NC(=O)Cc1cc(F)cc(F)c1)C(=O)N[C@@H]1N=C(c2ccccc2)c2ccccc2N(C)C1=O`, the Potency result in test [1], in test [3] and in test [4] was “inactive” each time.

On to `COc1cc2c(cc1OC)[C@@]13CCN4CC5=CCO[C@H]6CC(=O)N2[C@H]1[C@H]6[C@H]5C[C@H]43`, for which the Potency entry in test [1], in test [3], in test [4] and in test [6] was “inactive” each time. For the same compound, the activity, negative = cell killing in test [5] (setting [8]) is -6.02%; in test [5] (at 45.9 µM (top of the series), tumour line D), -3.06%; in test [5] (at 46.1 µM (top of the series), tumour line C), 1.45%. Besides, in test [5] (tumour line A), the Potency was 79.4 nM (active).

Consider `O=C(O)c1ccnc2cc(C(OCCN3CCCCC3)c3ccccc3Cl)[nH]c12` (stereo unspecified), for which the Potency result in test [1], in test [3] and in test [4] was “inactive” each time.

`C=CC(C)(O)CC/C=C(\C)C(=O)O[C@H]1[C@H](O)[C@@H](CO)O[C@@H](OC(=O)[C@]23CCC(C)(C)CC2C2=CCC4[C@@]5(C)CC[C@H](O[C@@H]6O[C@H](CO[C@@H]7OC[C@H](O)[C@H](O)[C@H]7O[C@@H]7OC[C@@H](O)[C@H](O)[C@H]7O)[C@@H](O)[C@H](O)[C@H]6O)C(C)(C)C5CC[C@@]4(C)[C@]2(C)CC3)[C@@H]1OC1OC(C)C(O[C@@H]2OC[C@@H](O)[C@H](O[C@@H]3OC[C@@H](O)[C@H](O)[C@H]3O)[C@H]2O)C(O)C1O` (stereo partly specified): the activity change, negative = cytotoxicity in test [1] is 3.75% [at 6.55 µM]; in test [2] it was 0% [at 6.55 µM]; in test [3], 5.83% [at 6.55 µM]; in test [4], 1.17% [at 6.55 µM].

For `CCCN1CCO[C@H]2c3cc(O)ccc3OC[C@@H]21`, the Potency entry in test [1], in test [2], in test [3] and in test [4] was “inactive” in each case.

Regarding `COC1C(O)C(OC2CCC3(C=O)C(CCC4C3CCC3(C)C(C5=CC(=O)OC5)CCC43O)C2)OC(C)C1OC1OC(CO)C(O)C(O)C1O` (stereo unspecified), the Potency in test [2] is 708 nM (active); in test [3] it was 631 nM (active); in test [4], 316 nM (active).

For `COc1cc(C)[nH]c(=O)c1CNC(=O)c1c(C)n([C@H](C)C2CCOCC2)c2ccccc12`, the Potency result in test [1], in test [3] and in test [4] was “inactive” in each case.

In the case of `COC1CC(OC2CCC3(C)C(CCC4C3CCC3(C)C(C5=CC(=O)OC5)C(OC(C)=O)CC43O)C2)OC(C)C1OC1OC(CO)C(O)C(O)C1O` (stereo unspecified), the Potency in test [3] is 1260 nM (active); in test [4], 891 nM (active).

In the case of `C=C(CO)C(=O)O[C@H]1C/C(C)=C/CC/C(CO)=C/[C@H]2OC(=O)C(=C)[C@H]12`, the Potency entry in test [1], in test [2], in test [3] and in test [4] was “inactive” in each case.

For `CCN1CC2(COC)C3[C@@H](OC)C4C1C3(C1C[C@]3(O)[C@H](OC(=O)c5ccccc5)C1[C@]4(OC(C)=O)[C@@H](O)[C@@H]3OC)[C@H](OC)C[C@H]2O` (stereo partly specified), the Potency result in test [2], in test [3] and in test [4] was “inactive” each time.

Consider `CN1C(=O)c2ccccc2NC(=O)[C@]12O[C@@H]2c1ccccc1`, for which the Potency result in test [2], in test [3] and in test [4] was “inactive” throughout.

As for `CCCSP(=O)(OCC)SCCC`, the Potency result in test [1], in test [2], in test [3], in test [4] and in test [6] was “inactive” in each case. The activity, negative = cell killing in test [5] (at 91.6 µM (top of the series), tumour line A) was -29.2%; in test [5] (at 91.6 µM (top of the series), tumour line B), -4.25%; in test [5] (at 91.6 µM (top of the series), tumour line D), -15.9%; in test [5] (at 99.2 µM (top of the series), tumour line C), 13.9%. The max response in test [7] was 5.9%.

Regarding `N#CC(C#N)=Cc1cc(O)c(O)c(O)c1`, the activity, negative = cell killing in test [5] (setting [8]) was -27.1%. Moreover, the Potency in test [5] (tumour line D) is 12600 nM (active).

On to `O=C(N1CCOCC1)N1CCN(c2ccc(Cl)cc2)CC1`, for which the Potency entry in test [1], in test [2], in test [3] and in test [4] was “inactive” each time.
